This is a sample that favours compounds with a hit; in the whole collection about 6.9% have one here.
MPTP block: blocks calcium-induced mitochondrial swelling. isolated mouse mitochondria, Ca2+ swelling absorbance, 30 min. inhibition, % at 10 µM. actives 1.4% (n = 360,000). AID 602449;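 active = inhibition of 50% or more, scaled per plate between neutral and stimulator controls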
SKKanGAS inh: inhibitors of SKKanGAS S. pyogenes growth in kanamycin (SK-promoter or general growth effect); inhibition, % at 7.5 µM; actives 1.3% (n = 300,000); AID 1662; BacTiter-Glo, 6 h;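 active = mean replicate score, as percent of positive control median, at least 50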;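 note: strain carries kanamycin resistance gene driven by streptokinase promoter and grows in 40 µg/ml kanamycin; loss of luminescence reflects streptokinase promoter inhibition or plain growth inhibition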
NR3A LBD binder: NR3A (human) ligand-binding domain modulation; actives 2.5% (n = 340,000); Tm shift relative to glycine control, % at 25 µM; NR3A LBD differential scanning fluorimetry, Tm shift; 0% = protein alone, 100% = glycine-bound protein; AID 1259313;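 active = melting temperature shift of at least 10% of the positive control shift, at one fixed dose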
CSC inhib: blocks cancer stem cells; cancer stem cell-like cells viability, luminescence; inhibition, % at 7.5 µM; actives 1.1% (n = 300,000); AID 2717; in the data active = inhibition above about 75%; tested in HMLE shEcad cells
Beta cell apopt: blocks beta cell apoptosis | INS-1E cytokine-induced death, ATP luminescence, 48 h; percent of positive-control rescue, neutral wells zero | protection from apoptosis, % (concentration not given with the values) | actives 0.8% (n = 300,000);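 active = Every replicate reaches about 75%, or at least half do and their mean reaches it too, limit read from the data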;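 note: higher means more ATP so stronger rescue from cytokine killing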
Mdm2 MdmX PPI: disrupts the human Mdm2-MdmX interaction | inhibition, % at 8 µM | SaOS-2 split-luciferase Mdm2/MdmX complementation, luminescence | AID 485346 | actives 3% (n = 330,000) | O15151+Q00987;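 active = inhibition of at least 50% at 8 µM in the primary screen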
Target sequence (O15151 whole entry, looked up): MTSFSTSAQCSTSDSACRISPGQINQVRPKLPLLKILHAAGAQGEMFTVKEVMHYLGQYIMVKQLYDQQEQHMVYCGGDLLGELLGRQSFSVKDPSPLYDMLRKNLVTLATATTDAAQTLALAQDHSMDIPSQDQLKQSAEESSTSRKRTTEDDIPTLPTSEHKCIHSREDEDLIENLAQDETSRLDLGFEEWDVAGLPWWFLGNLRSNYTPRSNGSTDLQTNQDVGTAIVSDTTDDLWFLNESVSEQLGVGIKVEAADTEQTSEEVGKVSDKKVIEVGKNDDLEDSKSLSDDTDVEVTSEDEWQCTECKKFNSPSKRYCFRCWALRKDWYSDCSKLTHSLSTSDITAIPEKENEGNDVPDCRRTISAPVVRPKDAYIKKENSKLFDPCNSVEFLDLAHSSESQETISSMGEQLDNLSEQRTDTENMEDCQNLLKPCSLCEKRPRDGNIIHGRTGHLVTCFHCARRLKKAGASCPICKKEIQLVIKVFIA
Target sequence (Q00987 whole entry, looked up): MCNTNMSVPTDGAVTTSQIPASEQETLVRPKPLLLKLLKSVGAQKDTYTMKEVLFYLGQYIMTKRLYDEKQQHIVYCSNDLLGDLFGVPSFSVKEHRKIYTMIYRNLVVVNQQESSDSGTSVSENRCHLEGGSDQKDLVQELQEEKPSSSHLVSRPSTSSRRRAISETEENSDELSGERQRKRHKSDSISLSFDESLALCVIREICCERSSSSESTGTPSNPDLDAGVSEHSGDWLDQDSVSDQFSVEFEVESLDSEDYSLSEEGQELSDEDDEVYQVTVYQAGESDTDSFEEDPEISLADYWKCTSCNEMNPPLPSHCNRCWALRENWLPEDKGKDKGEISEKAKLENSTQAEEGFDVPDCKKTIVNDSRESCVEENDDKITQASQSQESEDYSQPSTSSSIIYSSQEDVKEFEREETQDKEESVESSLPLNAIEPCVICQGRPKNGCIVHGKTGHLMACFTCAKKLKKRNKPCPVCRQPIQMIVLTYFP
Hits are given with their value; n = inactive; x = no result shown.

SMILES	MPTP block	SKKanGAS inh	NR3A LBD binder	CSC inhib	Beta cell apopt	Mdm2 MdmX PPI
COc1ccc(Br)c(C(=O)Nc2nc3ccccc3[nH]2)c1	n	n	n	n	n	n
COc1cc(/C=C/C(O)=C/C(=O)/C=C/c2ccc(O)cc2)ccc1O	n	x	23	n	n	n
CC(C)Oc1ccc(C(=O)NC2(C(F)(F)F)NC(=O)N(CCCc3ccccc3)C2=O)cc1 (stereo not drawn)	n	n	14	n	n	n
CCOC(=O)N1CCC(NC(=O)C2=C(C)C(=O)OC23CCC(C)CC3)CC1 (stereo not drawn)	n	n	n	n	n	n
Cc1cc(-c2ccc(C)c(S(=O)(=O)Nc3cc(C)on3)c2)on1	n	n	n	n	n	n
COc1ccc(C(=O)NCc2cccnc2)cc1C(=O)NCc1cccnc1	n	x	n	n	n	n
Cc1ccc(C)c(S(=O)(=O)Nc2cc(SCC(=O)O)c(O)c3ccccc23)c1	n	x	n	n	130	x
CC(C)c1nc2sc3c(=S)nc[nH]c3c2c2c1CCC2	n	n	38	n	n	n
Cc1ccc(C)c(NC(=O)C2CCN(C(=O)c3cccs3)CC2)c1	n	n	n	n	n	n
O=[N+]([O-])c1ccc(Nc2nc(N/N=C/c3cccc(F)c3)nc(N3CCCC3)n2)cc1	n	n	25	n	n	n
O=c1c2ccccc2nc(N/N=C/c2ccc(O)cc2)n1O	n	n	n	n	n	n
O=C(Nc1ccccc1)C1C(c2ccccc2)C1(Cl)Cl (stereo not drawn)	n	n	n	n	n	n
Cc1ccc(C(=O)Nn2cnc3ccccc3c2=O)cc1C	n	n	n	n	n	n
CCC1CCCCN1C(=S)NC(=O)c1cccc([N+](=O)[O-])c1 (stereo not drawn)	n	53	n	n	n	n
COC(=O)c1ccc(N2CCC(c3cc(-c4ccc(OC)cc4)n[nH]3)CC2)c([N+](=O)[O-])c1	n	90	n	n	n	n
COc1ccc(C(=O)Nc2ccc(Oc3ncnc4sc(-c5ccccc5)cc34)cc2)cc1OC	n	n	n	n	n	n
CCc1nnc(NC(=O)Nc2ccc(Cl)cc2)s1	n	n	n	n	n	n
CCc1ccc(/C=C2/Sc3ccccc3N(CC(=O)NCC3CCCO3)C2=O)cc1 (stereo not drawn)	n	n	n	n	x	n
CCc1nc2sc3c(c2c(=O)n1CCO)CCC3	n	n	n	n	n	n
O=C(Nc1nnc([C@H]2C[C@H](O)[C@@H](CO)O2)s1)Nc1cccc(Cl)c1Cl	n	x	x	x	x	x
COc1ccc2[nH]c(C)c(CCNc3ccc(C(F)(F)F)cc3[N+](=O)[O-])c2c1	n	n	19.1	n	n	n
COc1ccc(OCCCC(=O)N(C)CC(=O)Nc2ccccc2Cl)cc1	n	n	n	n	n	n
CC(OC(=O)c1ccc(Cl)cc1)C(=O)NCC1CCCCC1 (stereo not drawn)	n	x	n	x	n	n
CCOc1ccc(-n2c(C)c(C(=O)O)c3cc(OC)ccc32)cc1	n	n	n	n	x	n
COc1ccc(NC(=O)c2ccc(COc3ccccc3Br)o2)c(OC)c1	n	n	n	92	n	n
SMILES	MPTP block	SKKanGAS inh	NR3A LBD binder	CSC inhib	Beta cell apopt	Mdm2 MdmX PPI
Cc1ccc(NC(=S)N(Cc2cccc(Br)c2)CC2CCC(C(=O)O)CC2)cc1 (stereo not drawn)	n	n	13	n	n	n
COc1ccc(-c2cc(C(=O)N3CCN(S(=O)(=O)c4ccccc4)CC3)[nH]n2)cc1	n	n	15	x	n	n
COC(=O)c1cc(=O)n(Cc2ccc(F)cc2)c(=Nc2ccccc2)s1	n	n	n	86	n	n
COc1ccc(C(=O)c2coc3c2C(=O)C(=O)c2ccccc2-3)cc1	n	57.8	n	n	n	n
CCOC(=O)c1sc2nccc(N(C)C)c2c1N=CNOCc1c(F)cccc1Cl	n	52	n	n	x	n
Cc1cc(C)cc(N(CC(=O)NCc2ccc(F)cc2)C(=O)c2snc(C(N)=O)c2N)c1	n	n	11	n	n	n
COCc1nc2ccccc2n1CCc1ccccc1	n	n	n	n	n	n
CC(=O)c1ccc(N2CCN(c3ncccn3)CC2)c([N+](=O)[O-])c1	n	n	n	x	n	n
COc1cc(C(=O)NCc2nc(C)cs2)ccc1OC1CCN(C(C)=O)CC1	n	n	11.7	n	x	n
Cc1cc(C)c(C(=O)/C=C/C=C/c2ccccc2)c(=O)[nH]1	n	n	n	n	n	n
CCOC(=O)C1(Cc2ccccc2)CCCN(S(=O)(=O)N(C)C)C1 (stereo not drawn)	n	n	n	n	x	n
CCC1CCCCN1S(=O)(=O)c1ccc(S(=O)(=O)N(Cc2ccccn2)CC2CCCO2)cc1 (stereo not drawn)	n	n	n	79	n	n
Cc1noc(/C=C/N(C)C)c1S(=O)(=O)N1CCCC(C(=O)N2CCCCC2)C1 (stereo not drawn)	n	n	14.1	n	n	n
CC(=O)Nc1ccc(S(=O)(=O)Nc2nc3ccccc3nc2Nc2ccc(C(=O)O)c(O)c2)cc1	n	x	24	n	n	n
Fc1ccc(N/N=C/c2ccncc2)c(F)c1	n	n	23	90	n	n
O=C(Nc1ccc(-c2nc3ccccc3o2)cc1)c1cccnc1	n	n	25	n	n	n
Cc1cc(F)ccc1S(=O)(=O)N1CCCOC1CNC(=O)C(=O)NC1CC1 (stereo not drawn)	n	n	n	n	n	n
Nc1c(C(=O)Nc2ccccc2)c2nc3ccccc3nc2n1-c1ccc(O)cc1	n	n	20.8	n	n	n
CC1CN(C)CCC1OC(=O)c1ccccc1 (stereo not drawn)	n	n	n	n	n	n
CCOC(=O)c1cnc(-n2nc(C)cc2C)nc1Oc1ccc(C#N)cc1	n	n	n	n	n	n
COc1ccc(N(S(=O)(=O)c2ccccc2)S(=O)(=O)c2ccccc2)c(N)c1	n	n	n	n	n	n
O=C(CSCc1cccc(Br)c1)N=Nc1c(O)[nH]c2ccccc12	n	n	n	n	n	n
COc1cc(Nc2ccccn2)cc(C(=O)Nc2cccc(C(F)(F)F)c2)c1	n	n	21	n	n	n
O=C(Cc1ccccc1)Nn1c(O)c(/C=C2\C=Nc3ccccc32)sc1=S	n	50	26	n	n	x
C[C@H](NC(=O)c1nc[nH]c1C(=O)N[C@@H](Cc1ccccc1)C(=O)OCc1ccccc1)C(=O)OCc1ccccc1	n	n	n	n	n	n
SMILES	MPTP block	SKKanGAS inh	NR3A LBD binder	CSC inhib	Beta cell apopt	Mdm2 MdmX PPI
Cc1ccc(Cl)c(OCC(=O)Nc2sc(C)c(C)c2C#N)c1	n	n	n	n	n	n
Cc1nc2ccc(NC(=O)Cc3ccc4c(c3)OCCO4)cc2s1	n	n	n	n	n	n
Cc1cccc(NC(=O)NNC(=O)COc2ccc([N+](=O)[O-])cc2)c1C	n	n	n	n	n	n
Cc1ccc(S(=O)(=O)N2CCCCC2)cc1C(=O)N1C(C)CCCC1C (stereo not drawn)	n	x	n	n	n	n
OC(CNCc1ccco1)Cn1c2ccccc2c2ccccc21 (stereo not drawn)	n	n	n	n	n	n
COc1ccccc1NS(=O)(=O)c1cccc(C(=O)N2CCCC2)c1	n	x	n	n	n	n
CCOC(=O)C1(CCOc2ccccc2)CCN(Cc2ccc(NC(C)=O)cc2)CC1	n	n	n	n	n	n
CSc1nc(-c2ccccc2)nc(C(C)C)n1	n	x	n	n	n	n

Screening results (PubChem BioAssay)
